Experimental data reported in PubChem BioAssay (Tox21).
Records with an inconclusive call do not appear. Values without a mark were called inactive. Activity calls are given as the source filed them. The call rests on the fitted dose curve; in most records, active means well fitted inhibition curve with a large enough effect in the signal ratio in the repeat runs (not every such curve was filed as active); inconclusive means weak or mixed curves, or effect the other way; inactive means no such curve, though single readings can be large or run the other way; the % refers to the signal ratio.

Biological target: Glucocorticoid receptor (Homo sapiens) (UniProt P04150)
Sequence (P04150 whole entry, looked up): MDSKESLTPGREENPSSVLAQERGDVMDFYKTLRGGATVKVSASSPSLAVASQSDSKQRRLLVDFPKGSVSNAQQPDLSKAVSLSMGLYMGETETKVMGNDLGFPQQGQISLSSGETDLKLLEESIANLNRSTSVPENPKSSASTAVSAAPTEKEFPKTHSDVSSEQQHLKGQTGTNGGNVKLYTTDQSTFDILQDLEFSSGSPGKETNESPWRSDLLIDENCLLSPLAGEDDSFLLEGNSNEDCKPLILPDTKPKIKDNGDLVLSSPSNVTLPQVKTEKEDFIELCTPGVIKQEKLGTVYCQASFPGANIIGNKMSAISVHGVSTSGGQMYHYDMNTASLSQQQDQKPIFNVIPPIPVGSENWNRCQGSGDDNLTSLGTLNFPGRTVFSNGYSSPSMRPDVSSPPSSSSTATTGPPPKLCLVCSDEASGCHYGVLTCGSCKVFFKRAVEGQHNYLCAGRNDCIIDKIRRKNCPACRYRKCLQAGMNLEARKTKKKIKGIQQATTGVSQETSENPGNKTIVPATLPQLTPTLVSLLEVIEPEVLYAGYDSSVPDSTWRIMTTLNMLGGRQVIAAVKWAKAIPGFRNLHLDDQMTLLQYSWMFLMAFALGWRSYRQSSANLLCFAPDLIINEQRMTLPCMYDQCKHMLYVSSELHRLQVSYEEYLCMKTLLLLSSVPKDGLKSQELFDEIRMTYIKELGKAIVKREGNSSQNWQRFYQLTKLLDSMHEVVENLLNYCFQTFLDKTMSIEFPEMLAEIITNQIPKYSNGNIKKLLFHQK
Assay: qHTS assay to identify small molecule antagonists of the glucocorticoid receptor (GR) signaling pathway (AID 720692)
Conditions: GR-bla HeLa, beta-lactamase FRET ratio, dexamethasone-stimulated, 18 h; series mostly up to 58.5 µM; activity change, negative = inhibition: at the top concentration
Excerpt: U.S. Tox21 Program National Center for Advancing Translational Sciences [NCATS] NIH Chemical Genomics Center [NCGC] U.S. Environmental Protection Agency [EPA] National Institutes of Environmental Health Sciences [NIEHS] National Toxicology Program [NTP] U.S. Food and Drug Administration [FDA] Tox21 Assay Overview: The Glucocorticoid receptor (GR) is one of the members of the nuclear receptor family of ligand-dependent transcription factors. GR plays a critical role in carbohydrate, protein and lipid metabolisms and programmed cell death. CellSensor GR-bla HeLa cell line (Invitrogen) contains a beta-lactamase reporter gene under the control of the glucocorticoid response element stably integrated into HeLa cells, a cervical cancer cell line that expresses glucocorticoid receptor. The activation of the reporter gene under culture conditions can be detected by fluorescence intensity. This cell line has been used to screen the Tox21 10K compound library and to identify the compounds that inhibit the GR signaling.
Tox21 Assay Protocol Summary: The GR-bla HeLa cells were dispensed at 1500 cells/5 ul/well in 1536-well black wall/clear bottom plates using a Multidrop Combi (ThermoFisher Scientific, Waltham, MA) dispenser. After the assay plates were incubated at a 37 C/5% CO2 incubator for 4 hours, 23 nL of compounds dissolved in DMSO, positive controls or DMSO only was transferred to the assay plate by a pintool station (Kalypsys, San Diego, CA), followed by addition of 1 uL of dexamethasone (5 nM, final concentration in the well). The plates were incubated at 37 C for 18 hours. After 1 uL of LiveBLAzerTM B/G FRET substrate was added using a Flying Reagent Dispenser (Aurora Discovery, San Diego, CA), the plates were incubated at room temperature for 2 hours, and fluorescence intensity was measured by an Envision plate reader (PerkinElmer, Shelton, CT).
On the % scale 0 is the no-effect control and ±100 the full control effect; potency means the concentration at half of the fitted maximal effect.

| SMILES | activity change, negative = inhibition | Potency |
| --- | --- | --- |
| CN(C)C(=O)NC1(c2ccccc2)CCN(CC[C@@]2(c3ccc(F)c(F)c3)CN(C(=O)c3ccccc3)CCO2)CC1 | -12.5% | – |
| CCN(CC)CCOC(=O)C(c1ccccc1)C1CCCCC1 (stereo not given) | -14.1% | – |
| CN(C)CCN(Cc1ccccc1)c1ccccn1 | 18.2% | – |
| c1ccc(CNCCNCc2ccccc2)cc1 | -5.96% | – |
| COC(C)OC | -0.455% | – |
| CCCCC | – | inactive |
| CC(=O)NO | -2.14% | – |
| C=CC(=O)OCCOc1ccccc1 | – | 21.9 µM (active) |
| Brc1c2ccccc2cc2ccccc12 | 1.76% [at 78.9 µM] | – |
| CCCCc1ncc(/C=C(\Cc2cccs2)C(=O)O)n1Cc1ccc(C(=O)O)cc1 | 2.46% | – |
| Nc1cccc(S(=O)(=O)c2cccc(N)c2)c1 | -27.4% | – |
| COc1cc(Cl)c(OC)cc1N | 1.98% | – |
| C/C(=C(\CCOP(=O)(O)O)SC(=O)c1ccccc1)N(C=O)Cc1cnc(C)nc1N | 28.7% [at 27 µM] | – |
| Nc1ccc(S(=O)(=O)Nc2ccccc2)cc1 | -1.47% | – |
| O=C(NCCO[N+](=O)[O-])c1cccnc1 | 3.41% | – |
| CCCn1cnc2c1c(=O)n(CCCCC(C)=O)c(=O)n2C | 15.6% | – |
| CCOc1ccc(N=Nc2ccc(/C=C/c3ccc(N=Nc4ccc(OCC)cc4)cc3S(=O)(=O)O)c(S(=O)(=O)O)c2)cc1 | -9.45% | – |
| CCC(C)(C)CC | -16.6% [at 78.9 µM] | – |
| COC(C)(C)CCO | -0.425% | – |
| c1cc(CCCc2ccncc2)ccn1 | -17.3% | – |

| SMILES | activity change, negative = inhibition | Potency |
| --- | --- | --- |
| CC[N+]1(CC)CCC(=C(c2ccccc2)c2ccccc2)C1C (stereo not given) | -1.29% | – |
| CCCOC(C(=O)OC1CCN(C)CC1)(c1ccccc1)c1ccccc1 | -1.62% | – |
| C[C@H](CCC(=O)O)[C@H]1CC[C@H]2[C@@H]3CC[C@@H]4C[C@H](O)CC[C@]4(C)[C@H]3C[C@H](O)[C@]12C | – | 49.1 µM (active) |
| CCCCC(CC)COC(=O)COc1ccc(Cl)cc1Cl (stereo not given) | -8.84% [at 78.9 µM] | – |
| C=C1[C@H]2CC[C@@H]3[C@H]2C(C)(C)CCC[C@]13C | -0.794% | – |
| OC[C@H]1O[C@@H](OCCc2ccc(O)cc2)[C@H](O)[C@@H](O)[C@@H]1O | -2.08% | – |
| CNC(=O)CN(CCN(CCN(CC(=O)[O-])CC(=O)NC)CC(=O)[O-])CC(=O)[O-].O.[Gd+3] | – | inactive |
| O=C1C(O)=C(O)C(=O)C(O)=C1O | -0.433% | – |
| O=C1CCCCCCCCCCCC(=O)OCCO1 | 8.46% | – |
| COCC(C)OC(C)=O (stereo not given) | 0.496% | – |
| COc1ccc(C)cc1[N+](=O)[O-] | -3.53% [at 78.9 µM] | – |
| O=C1CCC(=O)O1 | 1.23% [at 78.9 µM] | – |
| CCCCNc1ccc(C(=O)OCCOCCOCCOCCOCCOCCOCCOCCOCCOC)cc1 | 28.9% [at 27 µM] | – |
| Cc1oc(-c2ccccc2)nc1CCOc1cccc2c1ccn2CCC(=O)O | -19.7% | – |
| C=CCOc1ccccc1OCC(O)CNC(C)C (stereo not given) | -8.77% [at 27 µM] | – |
| CCCCCCCC/C=C\CCCCCCCC(=O)OCC | -10.3% | – |
| O=C1c2ccccc2S(=O)(=O)N1CCCCN1CCN(c2ncccn2)CC1 | -8.07% | – |
| C=CCOC(=O)CCC1CCCCC1 | 15.6% | – |
| Nc1ccccc1S(=O)(=O)c1ccccc1 | 24.5% | – |
| Cc1cccc(C)c1OCC(=O)N[C@@H](Cc1ccccc1)[C@@H](O)C[C@H](Cc1ccccc1)NC(=O)[C@H](C(C)C)N1CCCNC1=O | – | 23.9 µM (active) |
